In PubChem BioAssay (EPA / NIEHS) one finds outcome and AC50 data, which are given here for 40 molecules.

The source made the active and inactive calls. How the source made its calls: active means hit-call score of the fitted dose curve at least 0.9, where 1 is the maximum; inactive means score below 0.9.

Sequence of Broad substrate specificity ATP-binding cassette transporter ABCG2 (Homo sapiens) (Q9UNQ0 whole entry, looked up): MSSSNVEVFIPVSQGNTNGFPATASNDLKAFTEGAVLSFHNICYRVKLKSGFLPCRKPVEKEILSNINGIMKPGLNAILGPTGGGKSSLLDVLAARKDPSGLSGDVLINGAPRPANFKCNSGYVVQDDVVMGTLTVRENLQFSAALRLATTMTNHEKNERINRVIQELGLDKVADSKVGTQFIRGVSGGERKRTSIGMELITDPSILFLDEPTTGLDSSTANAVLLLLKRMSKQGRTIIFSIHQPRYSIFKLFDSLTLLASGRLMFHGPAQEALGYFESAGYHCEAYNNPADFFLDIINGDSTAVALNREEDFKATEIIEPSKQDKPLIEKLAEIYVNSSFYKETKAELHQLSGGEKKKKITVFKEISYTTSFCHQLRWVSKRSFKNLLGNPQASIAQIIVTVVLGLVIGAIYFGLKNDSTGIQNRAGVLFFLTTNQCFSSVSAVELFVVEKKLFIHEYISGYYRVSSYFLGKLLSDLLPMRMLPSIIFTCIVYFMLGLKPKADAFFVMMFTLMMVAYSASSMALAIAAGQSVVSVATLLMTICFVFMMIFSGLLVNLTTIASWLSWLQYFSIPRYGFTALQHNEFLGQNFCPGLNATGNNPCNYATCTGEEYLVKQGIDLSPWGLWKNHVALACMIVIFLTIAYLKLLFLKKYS

Read-out in the assay: Broad substrate specificity ATP-binding cassette transporter ABCG2 (Homo sapiens) (UniProt Q9UNQ0)
Nature of the assay: LTEA_HepaRG_ABCG2: Life Technologies and Expression Analysis (LTEA) Assay for ABC Transporter (ABCG2) using HepaRG (AID 2283465). The conditions noted are these: mRNA level, 48 h; actives raise or lower the signal. As to the method: LTEA_HepaRG is a cell based, multiplexed-readout assay that uses HepaRG, a human liver cell line, with measurements taken at 48 hours after chemical dosing on a 96-well plate.LTEA_HepaRG_ABCG2 is one of 102 assay component(s) measured in the LTEA HepaRG cell culture assay. It is a marker of Steatosis/NR mediated transport.Data from the assay component LTEA_HepaRG_ABCG2 was analyzed into 1 endpoint. This assay endpoint, LTEA_HepaRG_ABCG2, was analyzed with bidirectional fitting relative to DMSO as the negative control and baseline of activity. Using a type of inducible reporter, measures of mRNA induction for gain or loss-of-signal activity can be used to understand regulation of transcription factor activity. To generalize the intended target to other relatable targets, this assay endpoint is annotated to the transporter intended target family, where the subfamily is ABC transporter.
A total of 1060 chemcials from the ToxCast library were tested in eight-point concentration-response experiments. Cell culture and cytotoxicity assays were conducted at Thermo Fisher Scientific's Custom Services facility (Madison, WI). A single lot of human HepaRG cells (Thermo Fisher Scientific, Frederick, MD) was used for the cell culture experiments. 96-well format collagen type I coated plates of human HepaRG cells were prepared using established methods. Briefly, cryopreserved HepaRG cells were thawed, plated at a density of approximately 100,000 cells/well in HepaRG Thaw, Plate, and General Purpose media (HPRG770, Thermo Fisher Scientific), and incubated for 48 hours. 0.5% DMSO was selected as vehicle control to balance the requisite need of DMSO in HepaRG cultures to maintain differentiation (for example, baseline metabolism, proportions of hepatocytes vs. cholangiocytes), while enabling further hepatic receptor pathway activation (for example, PXR and CAR) in response to chemical exposure. 48 hours after plating, the culture medium was replaced with HepaRG Serum-Free Incudtion Media. Cells were exposed to each test chemical in duplicate and maintained in CO2 incubators for another 48 hours. Chemical plates were thawed to room temperature and 200x concentrations of treatment groups were prepared. 8-point conentration-reponse curves were made with the highest exposure at 100 uM, followed by half-log dilutions, all in 0.5% DMSO. Each test plate contained variouse controls, induction positive controls (1mM phenobarbital), cytotoxicity positive controls ([…] aflatoxin B1), vehicle controls (0.5% DMSO), and total lysis controls (0.5% DMSO). Cell morphology images were taken using an Essen IncuCyte FLR automated microscope, with six 96-well plates imaged in about 24 minutes. Images were captured and exported and JPEG files. Spent culture media was transfered to black-well plates for the LDH assay, and remaining media was sorted at -80 C for later use. Cells were treated with RLT buffer and frozen until shipped for gene expression analysis. Total RNA was isolated from the cell suspension in 75 uL of Buffer RLT (Qiagen, Germantown, MD 20874) by Quintiles/Expression Analysis (Durham, NC) using a custom isolation procedure. Total RNA from each plate well was transferred to a preamplification plate. Fluidigm's 96.96 Dynamic ArrayTM (Fluidigm, Amsterdam, the Netherlands) technology was used for gene expression analyses by quantitative reverse transcription polymerase chain reaction (qRT-PCR, performed by Quintiles/Expression Analysis, Durham, NC)89. Standard TaqManTM Assays (Applied Biosystems/ThermoFisher Scientific, Foster City, CA) were used to assess the expression of 93 genes selected based on their selectivity and sensitivity to important hepatic receptors known to be modulated by environmental chemicals; importance in human hepatocyte functionality; and hepatotoxicity. […]
Regarding `CCCCCc1ccc(N)cc1`, the result was inactive.

Consider `CN(C)C(=O)C1(N2CCCCC2)CCN(CC[C@@]2(c3ccc(Cl)c(Cl)c3)CN(C(=O)c3ccccc3)CCO2)CC1`, for which the molecule was classed as inactive.

Consider `Cc1c2ccccc2c(C)c2c1ccc1ccccc12`, for which the AC50 is 12.8 µM (active).

With `O=C1CCC(C2CCCCC2)CC1`, the result was inactive.

On to `CCCCOC(=O)c1ccc(O)cc1`, for which the result was inactive.

Take `C[C@]12CC[C@@H]3c4ccc(O)cc4CC[C@H]3[C@@H]1CCC2=O`: the AC50 is 16.7 µM (active).

Take `CCCCCCCCN(C)CCCCCCCC`: the molecule was called inactive.

Consider `CC(C)(c1cc(Br)c(O)c(Br)c1)c1cc(Br)c(O)c(Br)c1`, for which the call was inactive.

As to `O=C1O[C@H]([C@@H](O)CO)C(O)=C1O`, the outcome was inactive.

As for `CO[C@H]1/C=C/O[C@@]2(C)Oc3c(C)c(O)c4c(O)c(c(/C=N/N5CCN(C)CC5)c(O)c4c3C2=O)NC(=O)/C(C)=C\C=C\[C@H](C)[C@H](O)[C@@H](C)[C@@H](O)[C@@H](C)[C@H](OC(C)=O)[C@@H]1C`, the result was inactive.

Regarding `O=C=NCCCCCCN=C=O`, the molecule was classed as inactive.

Consider `CC(O)CC(C)(C)O` (stereo not given), for which the result was inactive.

For `O=c1c(-c2ccc(O)cc2)coc2cc(O)cc(O)c12`, the molecule was called inactive.

Turning to `OC12N=C(c3ccccc3)SC1Cc1cc(Cl)ccc12` (stereo not given), the AC50 is 16.7 µM (active).

As for `CC1(C)NC(=O)N(c2ccc([N+](=O)[O-])c(C(F)(F)F)c2)C1=O`, the concentration at half-maximal activity (AC50) is 29.3 µM (active).

Consider `CN(C[C@@H](CC[N+]12CCC(C3CCCCC3)(CC1)CC2)c1ccc(Cl)c(Cl)c1)C(=O)c1cc(C(F)(F)F)cc(C(F)(F)F)c1`, for which the call was inactive.

Take `CCCC(=O)OCCC(C)C`: the molecule was classed as inactive.

Regarding `Cc1oc2c(NC(=O)c3c(Cl)cccc3Cl)cccc2c1C(C)(C)O`, the result was inactive.

With `c1ccc2ccccc2c1`, the molecule was called inactive.

As to `Cc1ccc(C(C)C)cc1`, the molecule was classed as inactive.

Consider `O=CCCCC=O`, for which the outcome was inactive.

Turning to `CC[C@H](NC(=O)c1cc(F)ccc1NS(=O)(=O)c1cccc2cccnc12)c1ccccc1`, the call was inactive.

`OCCO`: the molecule was called inactive.

For the molecule `CCO[Si](CCCNC(N)=O)(OCC)OCC`, the call was inactive.

Regarding `CCCCCCCCCCCO`, the molecule was called inactive.

`O=C(O)c1ccccc1-n1cc(C(=O)O)c(=O)c2cc(Nc3c(F)cc(F)cc3Cl)c(Cl)cc21`: the call was inactive.

For `Cc1ccc2oc(CN(Cc3ccccc3)C(=O)Nc3c(F)cc(F)cc3F)c(-c3ccc(Cl)cc3)c2c1`, the concentration at half-maximal activity (AC50) is 17.6 µM (active).

On to `CC1=CC(=O)/C(=C(/C)O)C(=O)O1`, for which the outcome was inactive.

On to `Oc1ccc2ccccc2c1`, for which the molecule was classed as inactive.

Turning to `Cc1cn([C@H]2C[C@H](N=[N+]=[N-])[C@@H](CO)O2)c(=O)[nH]c1=O`, the outcome was inactive.

In the case of `CCCCCCCC[Si](OCC)(OCC)OCC`, the call was inactive.

For `CCN(Cc1cccnc1)C(=O)c1cccc(Cl)c1[C@]1(C)C(=O)N(Cc2ccc(OC)cc2OC)c2ccc(Cl)cc21`, the half-maximal activity concentration (AC50) was 6.56 µM (active).

As to `CC/C(=C(/CC)c1ccc(O)cc1)c1ccc(O)cc1`, the half-maximal activity concentration (AC50) is 50 µM (active).

With `CC(C)(C)c1csc(-c2cc3cc(OCc4ccccc4CC(=O)O)ccc3o2)n1`, the AC50 is 15.8 µM (active).

In the case of `O=C1c2ccccc2C(=O)N1CCc1noc(-c2ccc(CN3CCCCCC3)s2)n1`, the outcome was inactive.

`O=C(O)Cc1cc(I)c(Oc2ccc(O)c(I)c2)c(I)c1`: the AC50 was 73.1 µM (active).

On to `CCN(Cc1cccc(S(=O)(=O)O)c1)c1ccc(C(=C2C=CC(=[N+](CC)Cc3cccc(S(=O)(=O)O)c3)C=C2)c2ccccc2S(=O)(=O)[O-])cc1`, for which the call was inactive.

For `COc1ccc2cc(S(=O)(=O)N[C@H](CC(=O)N[C@H](Cc3ccc(CN4[C@H](C)CCC[C@@H]4C)cc3)C(=O)N(C)C(C)C)c3ccc4c(c3)OCO4)ccc2c1`, the call was inactive.

For `CN(C)c1ccc(C(=C2C=CC(=[N+](C)C)C=C2)c2ccc(N(C)C)cc2)cc1`, the outcome was inactive.

Take `COc1cccc([C@H](O)C2CCN(CCc3ccc(F)cc3)CC2)c1OC`: the molecule was called inactive.

A word on the AC50: it is the concentration giving half of the maximal activity seen.
